One assay relates to MCC-13. Nature of the assay: qHTS assay to identify novel small-molecules to repurpose for Merkel cell carcinoma treatment (AID 1296009). Also: nearly all actives have a fitted effect of over 60% in size. As to conditions: MCC and control cell lines, CellTiter-Glo viability, 72 h; series mostly up to 46 µM. The essentials:
(§1)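 qHTS format: cells treated with library compounds in DMSO across 8 (NPC) or 11 (MIPE) concentrations. Readout after 72 hr at 37 degree celsius was CellTiter-Glo luminescence.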
In general terms: In qHTS, concentration-response curves come from the screen itself.

The test system of a further assay is MKL-1. Described as above. As to conditions: MCC and control cell lines, CellTiter-Glo viability, 72 h; series mostly up to 46 µM. The gist of the method: as §1
For the next assay, the system named is MKL-2. The description is as above. The note with it: MCC and control cell lines, CellTiter-Glo viability, 72 h; series mostly up to 46 µM. The gist of the method:
as §1
In general terms: In ATP-based viability assays light output follows the ATP content of the culture.

A further assay concerns UISO. The description is as above. As to conditions: MCC and control cell lines, CellTiter-Glo viability, 72 h; series mostly up to 46 µM. The essentials: as §1
In the next assay the test system is WaGa. The description is as above. The note with it: MCC and control cell lines, CellTiter-Glo viability, 72 h; series mostly up to 46 µM. The gist of the method: as §1
In a further assay the test system is C33A. Briefly: Primary qHTS to identify gynecologic anti-cancer compounds using libraries of approved drugs and bioactive compounds (AID 1345084). Also: nearly all actives have a fitted effect of over 55% in size. The note with it: Gynecologic cancer cell panel viability, ATPlite luminescence, 48 h; series mostly up to 57.5 µM. The gist of the method:
(§2)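 Cells, 1,000 per well, were allowed to settle for 16 h at 37 C before compound addition. Five concentrations were tested for 48 h, and viability was read by ATPlite luminescence after 15 min at room temperature.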

In a further assay the test system is CASKI. The description is as above. The note with it: Gynecologic cancer cell panel viability, ATPlite luminescence, 48 h; series mostly up to 57.5 µM. The gist of the method:
as §2

In the next assay the test system is Es-2. The assay is described as above. As to conditions: Gynecologic cancer cell panel viability, ATPlite luminescence, 48 h; series mostly up to 57.5 µM. The essentials:
as §2

The next assay deals with HeLa. Described as above. The note with it: Gynecologic cancer cell panel viability, ATPlite luminescence, 48 h; series mostly up to 57.5 µM. The gist of the method:
as §2

The next assay concerns Hek293T. Described as above. The note with it: Gynecologic cancer cell panel viability, ATPlite luminescence, 48 h, control line for the selectivity index; series mostly up to 57.5 µM. The gist of the method:
as §2

For another assay, the system named is JEG-3. The assay is described as above. The note with it: Gynecologic cancer cell panel viability, ATPlite luminescence, 48 h; series mostly up to 57.5 µM. The gist of the method:
as §2

In another assay the test system is OV90. The description is as above. As to conditions: Gynecologic cancer cell panel viability, ATPlite luminescence, 48 h; series mostly up to 57.5 µM. The gist of the method: as §2
Another assay relates to PA-1. Described as above. The note with it: Gynecologic cancer cell panel viability, ATPlite luminescence, 48 h; series mostly up to 57.5 µM. The essentials:
as §2

The test system of another assay is SKOV3. Described as above. The note with it: Gynecologic cancer cell panel viability, ATPlite luminescence, 48 h; series mostly up to 57.5 µM. The essentials:
as §2

Another assay relates to Tov-21-G. The assay is described as above. As to conditions: Gynecologic cancer cell panel viability, ATPlite luminescence, 48 h; series mostly up to 57.5 µM. The essentials:
as §2

A further assay has as its system MCC-26. Nature of the assay: qHTS assay to identify novel small-molecules to repurpose for Merkel cell carcinoma treatment (AID 1296009). Also: nearly all actives have a fitted effect of over 60% in size. The note with it: MCC and control cell lines, CellTiter-Glo viability, 72 h; series mostly up to 46 µM. The gist of the method: as §1
The test system of another assay is CAOV3. Briefly: Primary qHTS to identify gynecologic anti-cancer compounds using libraries of approved drugs and bioactive compounds (AID 1345084). Also: nearly all actives have a fitted effect of over 55% in size. As to conditions: Gynecologic cancer cell panel viability, ATPlite luminescence, 48 h; series mostly up to 57.5 µM. The gist of the method:
as §2

Inconclusive results are not listed. Calls of active or inactive are those of the source. Calls follow the shape of the dose curve; as a rule, active = well fitted curve in the direction sought with a large enough effect; inconclusive = small, poorly fitted or top-dose-only effect, or another doubt; inactive = no such curve, though single readings can be large; an effect the other way counts as inactive or inconclusive.
Potency is read from the fitted curve at half-maximal effect.

Take `CCCCCCCCOc1ccc(C(=O)c2ccccc2)c(O)c1`: the Potency entry in the assay on MCC-13, in the assay with MKL-1, with MKL-2, in the assay on UISO, with WaGa and in the assay with C33A was “inactive” throughout. The Potency entry with CASKI, in the assay with Es-2, in the assay on HeLa, in the assay on Hek293T, with JEG-3 and in the assay on OV90 was “inactive” each time. In addition, the Potency entry in the assay on PA-1, with SKOV3 and in the assay on Tov-21-G was “inactive” in each case.

In the case of `Nc1ccc(C(=O)NCC(=O)O)cc1`, the Potency entry in the assay on MCC-26, with MKL-1, with MKL-2, in the assay on UISO, in the assay with WaGa and in the assay with C33A was “inactive” throughout. For the same molecule, the Potency result in the assay on CAOV3, in the assay on CASKI, in the assay on Es-2, in the assay with HeLa, in the assay with Hek293T and in the assay with JEG-3 was “inactive” in each case. The Potency result in the assay on OV90, with PA-1 and with Tov-21-G was “inactive” each time.

Turning to `C#C[C@]1(O)CC[C@H]2[C@@H]3CCc4cc(OC)ccc4[C@H]3CC[C@@]21C`, the Potency entry in the assay on MCC-13, with MKL-1, in the assay on UISO, in the assay with WaGa, in the assay with C33A and in the assay with CAOV3 was “inactive” each time. The Potency entry in the assay on CASKI, in the assay on Es-2, in the assay with HeLa, in the assay on Hek293T, in the assay with JEG-3 and with OV90 was “inactive” throughout. Moreover, the Potency result with PA-1, in the assay with SKOV3 and with Tov-21-G was “inactive” in each case.

As to `CN1CCN(C2=Nc3cc(F)ccc3Cc3ccccc32)CC1`, the Potency entry in the assay on MCC-13, with MKL-1, in the assay with MKL-2, in the assay with UISO, in the assay with C33A and in the assay on CASKI was “inactive” throughout. Further, the Potency entry with Es-2, in the assay with HeLa, in the assay with Hek293T, in the assay with JEG-3, with PA-1 and in the assay on SKOV3 was “inactive” throughout. In addition, the Potency result in the assay with Tov-21-G was “inactive”.

`O=C1OC(CN2CCOCC2)CN1/N=C/c1ccc([N+](=O)[O-])o1` (stereo unspecified): the Potency result in the assay with MCC-13, in the assay on UISO, in the assay on WaGa, in the assay on C33A, with CAOV3 and in the assay with CASKI was “inactive” throughout. The Potency entry in the assay with Es-2, with HeLa, in the assay with Hek293T, in the assay on JEG-3, with PA-1 and with SKOV3 was “inactive” in each case. Also, the Potency entry in the assay with Tov-21-G is “inactive”.

On to `CCN(CC)CCNc1ccc(CO)c2sc3ccccc3c(=O)c12`, for which the Potency with MCC-13 was 26.6 µM (active); in the assay on MKL-1, 10.6 µM (active); with MKL-2 it was 3.35 µM (active); in the assay with UISO, 5.96 µM (active); with CAOV3, 22.4 µM (active); in the assay on Hek293T it was 35.5 µM (active). In addition, the Potency was 35.5 µM (active) with OV90 and 28.2 µM (active) with PA-1. In addition, the Potency entry with HeLa was “inactive”.

As to `Nc1nc(Cl)nc2c1ncn2[C@@H]1O[C@H](CO)[C@@H](O)[C@@H]1F`, the Potency in the assay with MCC-26 was 3.76 µM (active); with MKL-1, 0.119 µM (active); in the assay on WaGa it was 0.0944 µM (active); in the assay with CAOV3 it was 1.12 µM (active); in the assay on Es-2 it was 0.316 µM (active); in the assay with JEG-3 it was 11.2 µM (active). In addition, the figures for the Potency in the assay on OV90 and with PA-1 were 0.398 µM (active) and 1.26 µM (active), respectively. Further, the Potency entry with HeLa is “inactive”.

With `CCCCCN=C(N)N/N=C/c1c[nH]c2ccc(OC)cc12`, the Potency result with MKL-1, in the assay on MKL-2 and in the assay with WaGa was “inactive” in each case. For the same molecule, the Potency in the assay on UISO is 11.9 µM (active).

As for `NCCNc1cccc2ccccc12`, the Potency result in the assay on MCC-13, in the assay on UISO, with C33A, in the assay on CAOV3, in the assay on CASKI and in the assay on Es-2 was “inactive” each time. Moreover, the Potency result with HeLa, in the assay with Hek293T, with JEG-3, in the assay on OV90, with PA-1 and in the assay with SKOV3 was “inactive” in each case. For the same molecule, the Potency result with Tov-21-G is “inactive”.

As for `CCNC(=O)NCc1cccc(Cl)c1`, the Potency result in the assay with MCC-13, in the assay on MKL-1, in the assay with MKL-2, in the assay with UISO, in the assay on WaGa and in the assay with C33A was “inactive” throughout. The Potency result in the assay on CAOV3, in the assay with CASKI, in the assay with Es-2, in the assay with HeLa, in the assay with Hek293T and in the assay on JEG-3 was “inactive” each time. Further, the Potency entry in the assay on OV90, in the assay on PA-1, in the assay with SKOV3 and in the assay with Tov-21-G was “inactive” throughout.

As to `O=C(Oc1cccc2cccnc12)c1ccccc1`, the Potency result in the assay with MKL-1, in the assay on CAOV3, in the assay on CASKI, in the assay on Es-2, in the assay with HeLa and in the assay on Hek293T was “inactive” throughout. Moreover, the Potency entry with JEG-3, in the assay with OV90 and with Tov-21-G was “inactive” in each case.
